# From PubChem BioAssay (NCI)
# Compounds without any hit were thinned out: in the full panel of roughly 83,000, 20% have a hit.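 Step 1: grow cells in 96-well plates. Step 2: add test compound at a single concentration. Step 3: incubate 48 h. Step 4: record percent growth.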 Values without a mark were called inactive. Activity calls are given as the source filed them. How the source made its calls: active means growth percent below 10; inactive means the rest.
# Tested on: NCI-H226 lung
# Assay: NCI-60 one-dose screen, 48 h (100 = growth as untreated, 0 = no growth, -100 = all killed)
# Conditions: 10 µM unless noted
row,Compound,growth
1,O=C(/C=C/c1ccc2ccccc2c1)Nc1ncc(Cc2ccccc2)s1,46%
2,O=C1c2cc3c(cc2-c2c1c1ccc(F)cc1c(=O)n2CCCN1CCOCC1)OCO3,20.4%
3,C=C1CC[C@@H](C(=O)OC)Cc2nc(C)ccc21,103%
4,CCN1CCN(C(=O)[C@]23CCC(C)(C)C[C@@H]2C2=CC[C@@H]4[C@@]5(C)C/C(=C/c6cccnc6)C(=O)C(C)(C)[C@@H]5CC[C@@]4(C)[C@]2(C)CC3)CC1,32.9%
5,Nc1c(C(=O)Nc2cccc3ccccc23)sc2nc3c(cc12)CCCC3,63.1%
6,CC(C)(C)c1cc(-n2c(-c3ccc(Cl)cc3)nc3cc(C(=O)Nc4ccc(Cl)cc4)ccc32)n[nH]1,73.9%
7,Fc1ccc(Nc2nnc(-c3ccc(Cl)cc3)o2)cc1,93.8%
8,O=C1/C(=C\c2ccc(Br)o2)SC(=S)N1CCc1ccc(O)cc1,97.3%
9,CC(=O)c1c(C)[nH]c(-c2nc3ccc(N4CCN(C)CC4)cc3[nH]2)c1-c1ccc2c(c1)OCCO2,47.9%
10,COc1ccc2[nH]c(-c3ccc(Cl)cc3)cc(=O)c2c1,97.6%
11,CCC1C(=O)COC1=O (stereo not drawn),100%
12,COc1ccc(O)c(-c2cc(-c3ccc(Cl)cc3)c(C#N)c(=O)[nH]2)c1,89.1%
13,C=C(C)[C@@H]1CC[C@]2(C)[C@H](CC[C@@H]3[C@H]4[C@H]5OC[C@@]4(CCC5(C)C)CC[C@]32C)[C@@]1(C)CCCN,100%
14,CN1CCN(CCOc2ccc(-c3cnc4c(-c5cccc(F)c5)cnn4c3)cc2)CC1,109%
15,Cc1cc(N(CCNc2ccnc3cc(Cl)ccc23)Cc2ccco2)nc(Cl)n1,-62.3% (active)
16,COc1ccc(CCN2C(=O)C(C)(C)SC2=S)cc1OC,105%
17,Cc1cc2nc3c4cc(O)ccc4n(CCN(C)C)c3nc2cc1C,-24.6% (active)
18,CCCCC(=O)OC1CCCCC1C (stereo not drawn),79.1%
19,COc1ccc2c(c1)c(-c1nc(-c3c[nH]c4ncccc34)cs1)cn2CCCN1CCCCC1,70.8%

row,Compound,growth
1,CC(=O)c1c(C)[nH]c(-c2nc3ccc(N4CCN(C)CC4)cc3[nH]2)c1-c1ccc(OCC2CCOCC2)cc1,44.4%
2,Cc1nc([P+](c2ccccc2)(c2ccccc2)c2ccccc2)c(Sc2sc(-c3ccccc3)nc2[P+](c2ccccc2)(c2ccccc2)c2ccccc2)o1,47.6%
3,NNC(=O)c1nc2ccccc2[nH]1,116%
4,O=P(O)(c1ccccc1)c1ccccc1I,90%
5,COc1ccc(OC)c(-c2c(C#N)c(-c3ccco3)nc3c2c(-c2ccccc2)nn3-c2ccccc2)c1,90.1%
6,CNC(=O)c1cc(Oc2ccc3nc(NC(=O)Nc4ccc(Cl)cc4)sc3c2)ccn1,67.9%
7,Clc1cc(Cl)cc(Nc2ccc3c(OCCCN4CCOCC4)cccc3n2)c1,26.6%
8,N#CC1=C(N)Oc2c(c(N)nn2-c2ccccc2)C1c1ccc(Cl)cc1Cl (stereo not drawn),102%
9,CC(C)(C)c1ccc(OCCCCCCCN2CCNCC2)cc1,70.3%
10,Cc1cc(Cl)nc(N(CCCNc2ccnc3cc(Cl)ccc23)Cc2ccco2)n1,24.1%
11,CC1(C)NCCC[C@]2(C)[C@H]3CC[C@@H]4[C@H]5[C@H](C(=O)/C=C/c6ccccn6)CC[C@]5(CO)CC[C@@]4(C)[C@]3(C)CC[C@@H]12,85.5%
12,NCCNc1nc(-c2ccccc2)nc2nc(-c3ccccc3)oc12,86.1%
13,COc1cnc2c(c1)C(=O)c1c-2n(CCCNC(C)C)c(=O)c2cc([N+](=O)[O-])ccc12,-58.8% (active)
14,COc1cnc2c(c1)C(=O)c1c-2n(CCCNC2=NCCS2)c(=O)c2cc([N+](=O)[O-])ccc12,8.43% (active)
15,CCC(c1ccc(OC)cc1)C(CC)c1ccc(O)c(CN2CCCCC2)c1 (stereo not drawn),70%
16,COc1cc2nc(Cl)nc(Nc3cccc(C(=O)/C=C/c4ccccc4)c3)c2cc1OC,66.1%
17,CC1(C)C(=O)/C(=C\c2ccco2)C[C@]2(C)[C@H]3CC[C@@H]4[C@@H](C(=O)/C=C/c5ccco5)CC[C@@]4(C)[C@]3(C)CC[C@@H]12,103%
18,CCCC1CCCCN1C(=O)OCC(C)C (stereo not drawn),105%
19,Cc1ccc(-c2nn(Cc3cn(-c4cc(C)nc5ccccc45)nn3)c3ncnc(N)c23)cc1,35%
